Screens from PubChem BioAssay.
TGFb SMAD3 inh – inhibitors of TGF-b signaling; HepG2 CAGA-GFP TGF-b/SMAD3 reporter, GFP fluorescence, 18 h; TGF-beta stimulated, 500 pg/mL final; Potency, µM (titrated, usually from 46.1 µM), for inactives: top-dose activity, negative = inhibition, usual class: inhibitors; actives 1.2% (n = 410,000); note: potency is the fitted concentration of half-maximal effect; % is set by controls: 0 for no effect and ±100 for the full control effect; nearly all actives have a fitted effect of over 65% in size
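Read-out: total well GFP (ex488/em500-530) summed from mean per-cell fluorescence. Cells: HEPG2 CAGA-GFP, 1% FBS DMEM, 18 h at 37 degrees C with 500 pg/mL final TGF-beta. Unstimulated wells served as the full-inhibition control; stimulated DMSO wells = 0%.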
DT40 TDP1 no CPT – qHTS for Inhibitors of human tyrosyl-DNA phosphodiesterase 1 (TDP1): qHTS in cells in absence of CPT | Potency, µM (titrated, usually from 46.2 µM), for the others: at the highest dose activity change, negative = growth inhibition, usual class: inhibitors | DT40 Tdp1-/- hTDP1 cells, no CPT, ATP luminescence, 48 h | actives 15% (n = 420,000) | AID 686978, 2013; note: potency is the fitted concentration of half-maximal effect; % is set by controls: 0 for no effect and ±100 for the full control effect; nearly all actives have a fitted effect of over 55% in size
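Chicken DT40 Tdp1-/- cells stably complemented with human TDP1 were seeded at 400 cells/well with DMSO in place of 20 nM camptothecin. After compound pinning, cells grew at least 48 hr at 37 °C; viability read by CellTiter-Glo luminescence.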
IL-1B inflam inh – inhibitors of inflammasome signaling (IL-1 beta secretion); THP-1 LPS/ATP IL-1B secretion, AlphaLISA, 16 h; active compounds read low; activity change, % at 57.5 µM; actives 4.7% (n = 360,000); AID 743279; in the data active = activity change below about -50%; inconclusive = mostly about -30% to -49%; note: % is set by controls: 0 for no effect and ±100 for the full control effect
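THP-1 cells pretreated 1 hr with compounds (up to 57.5 uM final), then stimulated with LPS (250 ng/mL final) plus ATP (1.25 mM final); secreted IL-1B measured by AlphaLISA after 16 hr, decreased signal indicating inhibition.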
HepG2 viability – HepG2 cytotoxicity, counter-screen for TGF-b inhibitors. HepG2 CAGA-GFP viability, ATP luminescence, 18 h. Potency, µM (highest dose often 46.1 µM), for the others: at the top dose activity change, negative = cytotoxicity, most hits filed as cytotoxic. actives 0.76% (n = 410,000); note: potency is the fitted concentration of half-maximal effect
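CellTiter-Glo luminescence gave cytotoxicity after 18 hours at 37 degrees C. The cells were HepG2 CAGA-GFP in 1% FBS DMEM, stimulated with 500 pg/mL TGF-beta after compound addition. %Activity was normalised to no-cell wells (complete cell-killing) and DMSO (no toxicity), and curves were fitted and classified.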
DT40 TDP1 CPT – growth inhibition of DT40 Tdp1-/-;hTDP1 cells with camptothecin (screen for TDP1 inhibitors); Potency, µM (top dose mostly 46.2 µM), without a hit: at the highest dose activity change, negative = growth inhibition, usual class: inhibitors; AID 686979; chicken DT40 Tdp1-/-;hTDP1 cells + 20 nM CPT, ATP luminescence, 48 h; actives 12% (n = 420,000); note: potency is the fitted concentration of half-maximal effect; % is set by controls: 0 for no effect and ±100 for the full control effect; nearly all actives have a fitted effect of over 55% in size
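Cell growth measured by CellTiter-Glo luminescence after a minimum 48 h, 37 C compound exposure with 20 nM CPT in Tdp1-knockout DT40 cells stably expressing hTDP1, seeded 400/well; qHTS titration format.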
TDP1 block – blocks human tyrosyl-DNA phosphodiesterase 1; Potency, µM (series often up to 130 µM), for the others: at the highest dose activity change, negative = inhibition, hits mostly inhibitors; actives 0.28% (n = 350,000); Q9NUW8; recombinant TDP1, AlphaScreen DNA substrate cleavage; note: potency is the fitted concentration of half-maximal effect; % is set by controls: 0 for no effect and ±100 for the full control effect; nearly all actives have a fitted effect of over 40% in size
Target sequence (Q9NUW8 whole entry, looked up): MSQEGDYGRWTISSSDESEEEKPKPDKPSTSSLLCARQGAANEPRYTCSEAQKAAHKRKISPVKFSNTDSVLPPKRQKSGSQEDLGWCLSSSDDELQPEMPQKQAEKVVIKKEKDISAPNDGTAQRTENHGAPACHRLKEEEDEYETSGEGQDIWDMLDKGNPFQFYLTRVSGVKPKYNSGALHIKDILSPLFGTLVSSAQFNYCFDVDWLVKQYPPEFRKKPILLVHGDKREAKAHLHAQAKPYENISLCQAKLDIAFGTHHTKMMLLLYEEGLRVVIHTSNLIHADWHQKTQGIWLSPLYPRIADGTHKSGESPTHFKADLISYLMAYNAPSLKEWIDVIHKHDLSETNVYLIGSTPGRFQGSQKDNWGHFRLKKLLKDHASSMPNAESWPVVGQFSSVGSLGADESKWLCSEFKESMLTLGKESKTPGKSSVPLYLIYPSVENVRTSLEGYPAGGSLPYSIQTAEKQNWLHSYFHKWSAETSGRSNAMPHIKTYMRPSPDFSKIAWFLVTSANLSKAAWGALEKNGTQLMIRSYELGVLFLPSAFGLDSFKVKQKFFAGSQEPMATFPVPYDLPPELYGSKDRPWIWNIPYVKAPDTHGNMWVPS
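AlphaScreen read-out: signal falls as enzyme removes the 3' tyrosine-FITC from a 5'-biotinylated DNA oligo (15 nM, 5 min, RT). Enzyme was E. coli-made recombinant Tdp1 at 1 nM, exposed to compound for 15 min beforehand; beads 10 ug/ml, 10 min.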
Active calls of the source: *; ? = inconclusive; . = no result given; [ ] = another dose, or the depositor's remark. This is a sample that favours compounds with a hit; in the whole collection about 19% have one here. Unless noted, calls come from the whole dose curve; as a rule, active = well fitted curve in the direction sought with a large enough effect; inconclusive = small, poorly fitted or top-dose-only effect, or another doubt; inactive = no such curve, though single readings can be large; an effect the other way counts as inactive or inconclusive.

SMILES | TGFb SMAD3 inh | DT40 TDP1 no CPT | IL-1B inflam inh | HepG2 viability | DT40 TDP1 CPT | TDP1 block
Cn1cc(/C=C2/SC(=O)N(c3ccccc3)C2=O)c2ccccc21 | 2% | -27% | 4 | 0% | -7% | 0%
O=C(Nc1ccc(C(=O)O)cc1)Nc1cccc([N+](=O)[O-])c1 | 0% | -18% | 24 | 1% | -8% | 5%
Cc1ccc(C(=O)N/C(=C\c2ccc(-c3cccc([N+](=O)[O-])c3)o2)C(=O)NC(C)(C)C)cc1 | -20% | 16µM* | -7 | -9% | 15µM* | 0%
COc1c(O)cc(O)cc1O | . | -19% | . | . | -18% | 20µM*
COc1ccc(C)cc1NC(=O)COC(=O)c1ccc(OCc2ccc(Cl)cc2Cl)c(OC)c1 | -4% | 16µM* | 0 | 1% | 18µM* | -1%
Cc1noc(C)c1COc1ccccc1C(=O)N(C)Cc1ccco1 | -17% | ? | 0 | 0% | ? | 1%
CC[C@H](C)[C@@H](NC(=O)O[C@H]1C(=O)c2cc(OC)ccc2O[C@@H]1c1ccc(OC)c(Br)c1)C(=O)OC | . | . | . | . | . | 8%
CC(C)c1ccc(CN2CCC(C)(Oc3ccc(Cl)cc3)C2)cc1 (stereo not given) | 6% | ? | 1 | -25% | ? | .
Cn1c(=O)n(C)c2cc(CNCc3ccc(C(=O)O)cc3)ccc21 | 15% | -18% | . | -32% | -3% | 2%
CCOC(=O)c1cc(C#N)c(N2CCN(c3ccccn3)CC2)nc1-c1ccccc1 | -3% | 21µM* | -22 | -7% | ? | -8%
OCC1(Cc2ccccc2)CCCN(Cc2ccc(-c3ccco3)cc2)C1 (stereo not given) | -9% | 23µM* | -84* | -18% | ? | 7%
CC1N=C2c3ccccc3N=C(SCC(=O)NCCc3ccc(Cl)cc3)N2C1=O (stereo not given) | -34% | -15% | . | -9% | ? | -1%
COc1ccccc1-c1noc2c1C(=O)N(Cc1cn(-c3ccc(Cl)cc3)nn1)CC2 | -46% | 23µM* | 0 | -21% | ? | .
COc1cccc(C(O)c2ncc(-c3cccc4ccccc34)[nH]2)c1 (stereo not given) | 0% | 9.2µM* | -8 | -28% | 16µM* | .
COc1ccc(N(CC(=O)Nc2cc(Cl)ccc2C)S(=O)(=O)c2c(C)noc2C)cc1 | 11µM* | 3.7µM* | 32 | -30% | 2.9µM* | 0%
CN(C)CCNc1nc2sc3c(c2c(=O)n1CCc1ccccc1)CCCCC3 | ? | 10µM* | -75* | -130% | 21µM* | 0%
Cc1ccc2cc(CN(Cc3ccc4c(c3)OCO4)Cc3nnnn3Cc3ccco3)c(=O)[nH]c2c1 | -24% | ? | -53* | 6% | 16µM* | 4%
COc1ccc(CCNc2nc(-c3ccc(OC)c(OC)c3)cc(C(F)(F)F)n2)cc1OC | ? | ? | . | -21% | 18µM* | 6%
CCN(CC)C(=O)c1ccc2c(c1)N(Cc1ccccc1F)C(=O)c1ccccc1S2=O (stereo not given) | ? | -15% | . | -30% | -22% | 5%
COc1ccc(-c2cc(C(F)(F)F)nc(SCCC(=O)N3CCCC3)n2)cc1 | -16% | ? | -52* | -14% | ? | 2%
Cc1cc[n+](CC(=O)c2ccc(NC(=O)c3ccccc3)cc2)c2ccccc12 | -7% | 3.7µM* | ? | -27% | 8.2µM* | 2%
Cc1ccc(C(c2nnnn2C2CCCCC2)N2CCc3ccccc32)cc1 (stereo not given) | -14% | ? | ? | 11% | ? | 3%
COc1ccccc1N(CC(=O)NCc1ccco1)S(=O)(=O)c1ccc(C)cc1 | -32% | -2% | -85* | -13% | -21% | .
O=C(CCC(=O)Nc1ccccc1)NNC(=O)C(c1ccccc1)c1ccccc1 | -10% | -18% | -1 | -8% | -5% | 2%
COC(=O)CCCCCn1c(-c2ccccc2)cn2c3c(=O)n(C)c(=O)n(C)c3nc12 | -22% | ? | . | -38% | -18% | 5%
SMILES | TGFb SMAD3 inh | DT40 TDP1 no CPT | IL-1B inflam inh | HepG2 viability | DT40 TDP1 CPT | TDP1 block
Cc1cccc(CNc2cc(-c3ccc(C(=O)N(C)C)cc3)ncn2)c1 | . | -15% | . | . | -21% | .
CCOC(=O)N1CCN(C(=O)C[C@@H]2C[C@@]3(C(=O)OCC)CCCC=C3N(Cc3ccc(Cl)cc3Cl)C2=O)CC1 | . | 23µM* | -28 | . | 21µM* | .
CCCCNc1nc(NCc2ccccc2)nc2ccccc12 | . | 8.2µM* | -110* | . | 21µM* | .
CN(CC(=O)Nc1ccccc1C(F)(F)F)C(=O)COc1ccccc1Cc1ccccc1 | 1% | 16µM* | -14 | -3% | ? | 0%
O=C(N/N=C/c1ccccc1)NC1CCCCC1 | -1% | ? | -4 | -13% | ? | 5%
CC(C)C(=O)Nc1ccc(NC(=S)NC(=O)c2ccccc2F)cc1 | 22% | -14% | -12 | 8% | -25% | 0%
O=C(COc1ccccc1)NS(=O)(=O)c1ccccc1 | 3% | -14% | 4 | -3% | 15% | 6%
COCCN(C(=O)C(F)(F)F)C(C(=O)NC1CCCCC1)c1ccco1 (stereo not given) | 12% | ? | 14 | -3% | -25% | -8%
Cc1cccc(C)c1NC(=O)Nc1nc(C(N)c2ccccc2Cl)cs1 (stereo not given) | -5% | 16µM* | -19 | -7% | ? | .
COc1cccc2sc(N3CCN(C(=O)c4ccc([N+](=O)[O-])o4)CC3)nc12 | ? | 18µM* | -84* | -80% | 21µM* | 5%
CC1CCN(C(=O)/C(=C/c2ccccc2Cl)c2ccccc2)CC1 | 0% | ? | -7 | -42% | ? | 2%
COCOCCn1cc(CN2CCS(=O)(=O)N(Cc3ccc(-c4ccc(Cl)c(Cl)c4)cc3)C(C(C)C)C2=O)nn1 (stereo not given) | ? | 2.3µM* | -28 | -116% | 2.3µM* | .
Cc1ccc(C)c2c1cc(C)c1nnc(SCc3ccccn3)n12 | -8% | 11% | 0 | 3% | 2% | 6%
Cc1ccc(-c2nc3sc(CCNC(=O)c4ccc(Br)o4)c(C)n3n2)cc1 | 18µM* | 29µM* | . | -56% | ? | 8%
CC1(C)Oc2ccccc2OC1(O)c1ccc2ccccc2n1 (stereo not given) | ? | 18µM* | 5 | -22% | ? | 5%
